According to PubChem BioAssay (NCATS):
Inconclusive results are not listed. Calls of active or inactive are those of the source. Calls follow the shape of the dose curve; as a rule, active = well fitted cell-killing curve with a large enough effect; inconclusive = small, poorly fitted or top-dose-only effect; inactive = no such curve, though single readings can be large or run the other way. Starred links: 1 amine or outer side, 2 acyl side, 3 side chain; linkers in the order of their positions; H or OH if unused. Positions of bridges follow the written chain, without caps; N, C: chain ends. Non-standard residues stand in square brackets, D forms with d. Residues, ends and D or L forms follow the SMILES beside them. Chains are numbered I, II in the order given. Actinocin(9to1) = Cc1c2oc3c(C)ccc(C(=O)[*:1])c3nc-2c(C(=O)[*:2])c(N)c1=O; NMeV = CN[CH](C(=O)O)C(C)C; Sar = CNCC(=O)O

Experiment: Quantitative High-Throughput drug screen in 47 multiple myeloma cell lines against the NCATS MIPE library collection: JIM3_ECACC cell viability assay (AID 1918963; also: nearly all actives have a fitted effect of over 35% in size)
Details: JIM3 myeloma viability, CellTiter-Glo ATP, 48 h; series mostly up to 45.8 µM
Description: PI: Beverly A. Mock Ph.D.
Laboratory of Cancer Biology and Genetics,
Center for Cancer Research, National Cancer Institute,
National Institute of Health, Bethesda, Maryland
Drug resistance and disease progression are common in multiple myeloma (MM) patients, underscoring the need for new therapeutic combinations. […] We hypothesized that effective combinations would reduce MYC expression and enhance p16 activity. […] These preclinical data identify potentially useful drug combinations for evaluation in drug-resistant MM and reveal potential mechanisms of combined drug sensitivity.
Described herein is the primary MIPE qHTS used to cherrypick compounds. Validated compounds were then further tested for potential synergistic activiy.
[1] Peat TJ, Gaikwad SM, Dubois W, Gyabaah-Kessie N, Zhang S, Gorjifard S, Phyo Z, Andres M, Hughitt VK, Simpson RM, Miller MA, Girvin AT, Taylor A, Williams D, D'Antonio N, Zhang Y, Rajagopalan A, Flietner E, Wilson K, Zhang X, Shinn P, Klumpp-Thomas C, McKnight C, Itkin Z, Chen L, Kazandijian D, Zhang J, Michalowski AM, Simmons JK, Keats J, Thomas CJ, Mock BA. Drug combinations identified by high-throughput screening promote cell cycle transition and upregulate Smad pathways in myeloma. Cancer Lett. 2023 Aug 1;568:216284. doi: 10.1016/j.canlet.2023.216284. Epub 2023 Jun 24. PMID: 37356470; PMCID: PMC10408729.
SEQUENCE No. (e.g., 1, 2, 3, etc.); […] (e.g., Cells, Incubation, Reagent, etc.); VALUE and DESCRIPTION.
1; Cells; 5 uL; white, solid bottom 1536-well Greiner assay plate.
2; Compounds; 23 nL; Kalypsis pin tool (Wako USA) equipped with a 1536-well pin head to transfer to the assay plates.
3; Incubation; 48 hours; 37C incubation.
4; Reagent;5uL; CellTiter Glo (Promega).
5; Detector; 425V; Luminescence; Viewlux PerkinElmer.
NOTES (numbers refer to Sequence numbers above)
1. The cell-based screening methods employed in this study were like those previously published. Briefly, the corresponding myeloma cell lines were screened in 1,536-well plates with 500 cells, 5-uL per well for inhibition of cell viability (assessed by measuring ATP levels with CellTiterGlo).
2. NCATS MIPE 4.0 library of approved and investigational drugs were added using the Kalypsis pin tool. Wells treated with DMSO only for 100% viability and media only wells for 0% viability were used as controls.
3. The assay plates were covered and incubated for 48 hours in a 37C, 5% CO2 incubator with controlled humidity.
4. After 48 hours, CellTilter-GloTM luminescent substrate mix (Promega) reagent was added to the assay plate and plates we incubated for 5 min at room temperature.
5. Signal was measured as median relative luminescence units on a ViewLux (PerkinElmer) multiplate reader.
[1] Heske CM, Davis MI, Baumgart JT, Wilson K, Gormally MV, Chen L, Zhang X, Ceribelli M, Duveau DY, Guha R, Ferrer M, Arnaldez FI, Ji J, Tran HL, Zhang Y, Mendoza A, Helman LJ, Thomas CJ. Matrix Screen Identifies Synergistic Combination of PARP Inhibitors and Nicotinamide Phosphoribosyltransferase (NAMPT) Inhibitors in Ewing Sarcoma. Clin Cancer Res. 2017 Dec 1;23(23):7301-7311. doi: 10.1158/1078-0432.CCR-17-1121. Epub 2017 Sep 12. PMID: 28899971; PMCID: PMC6636827.
Potency is read from the fitted curve at half-maximal effect.

| Structure (SMILES) | Potency |
| --- | --- |
| O=C(NNC(=O)c1ccc(CNS(=O)(=O)c2ccc(F)c(Cl)c2)cc1)c1ccccc1 | inactive |
| CN[C@H](CC(C)C)C(=O)N[C@H]1C(=O)N[C@@H](CC(N)=O)C(=O)N[C@@H]2C(=O)N[C@H]3C(=O)N[C@H](C(=O)N[C@H](C(=O)O)c4cc(O)cc(O)c4-c4cc3ccc4O)[C@H](O)c3ccc(c(Cl)c3)Oc3cc2cc(c3O[C@@H]2O[C@H](CO)[C@@H](O)[C@H](O)[C@@H]2O[C@H]2C[C@](C)(N)[C@H](O)[C@H](C)O2)Oc2ccc(cc2Cl)[C@H]1O | inactive |
| COc1cc(O)c2c(c1)C1OC1C[C@H](O)[C@H](O)C(=O)C=CC[C@H](C)OC2=O (stereo not given in full) | 3720 nM (active) |
| C=C[C@@H]1CN2CCC1C[C@H]2[C@H](O)c1ccnc2ccc(OC)cc12 (stereo not given in full) | inactive |
| COc1ccc2c(c1OC)C(=O)OC2[C@H]1c2c(cc3c(c2OC)OCO3)CCN1C (stereo not given in full) | 83.3 nM (active) |
| Cc1c2oc3c(C)ccc(C(=O)NC4C(=O)NC(C(C)C)C(=O)N5CCCC5C(=O)N(C)CC(=O)N(C)C(C(C)C)C(=O)OC4C)c3nc-2c(C(=O)NC2C(=O)NC(C(C)C)C(=O)N3CCCC3C(=O)N(C)CC(=O)N(C)C(C(C)C)C(=O)OC2C)c(N)c1=O (stereo not given) (I: TVP[Sar][NMeV] / II: TVP[Sar][NMeV]; ester I:1-I:C, II:1-II:C; linker I:N-II:N via Actinocin(9to1); configuration not given here) | inactive |
| Cn1cc(CNCC2CCN(c3ncc(C(=O)NO)cn3)CC2)c2ccccc21 | 132 nM (active) |
| O=[N+]([O-])c1cn2c(n1)OC[C@@H](OCc1ccc(OC(F)(F)F)cc1)C2 | inactive |
| COc1cc(C(=O)NC2CCN(C)CC2)ccc1Nc1ncc2c(n1)N(C1CCCC1)CCC(=O)N2C(C)C | 20900 nM (active) |
| COc1cc(C=CC(=O)CC(=O)C=Cc2ccc(O)c(OC)c2)ccc1O | 4810 nM (active) |
| O=C1NC(=O)[C@@H](c2cn3c4c(cccc24)CCC3)[C@H]1c1c[nH]c2ccccc12 | 118 nM (active) |
| CC(C=CC(=O)NO)=C[C@@H](C)C(=O)c1ccc(N(C)C)cc1 | 743 nM (active) |
| CCCCCCCCCCCCc1ccc(S(=O)(=O)Nc2nncs2)cc1 | inactive |
| CC(C=CC1=C(C)CCCC1(C)C)=CC=CC(C)=CC(=O)Nc1ccc(O)cc1 | 5400 nM (active) |
| CCOC(=O)N1CCN([N+]([O-])=NOc2ccc([N+](=O)[O-])cc2C#N)CC1 | 1050 nM (active) |
| COc1cc2c(Nc3ccc(Cl)c(Cl)c3F)ncnc2cc1OCC1C[C@@H]2CN(C)C[C@H]2C1 | 4180 nM (active) |
| COc1ccc(C[C@@H](C)[C@@H](C)Cc2ccc(OC)c(OC)c2)cc1OC | 418 nM (active) |
| CCNC(=O)c1cc2c(-c3cc(OCCN4CCCC4)c(Cl)cc3Cl)nc(N)nc2s1 | 935 nM (active) |
| Nc1cccc2c1C(=O)N(C1CCC(=O)NC1=O)C2=O (stereo not given) | 93.5 nM (active) |
| CC(C)(C)c1nc2c3cc[nH]c(=O)c3c3cc(F)ccc3c2[nH]1 | 1870 nM (active) |

| Structure (SMILES) | Potency |
| --- | --- |
| CC(=O)NCC(=O)N1[C@H]2CC[C@H]1c1cc(Nc3ncc(C(F)(F)F)c(NC4CCC4)n3)ccc12 | 1180 nM (active) |
| Oc1cc(-c2nc(-c3ccccc3)[nH]c2-c2ccncc2)ccc1Cl | 20900 nM (active) |
| CCCc1nc(C(C)(C)O)c(C(=O)O)n1Cc1ccc(-c2ccccc2-c2nn[nH]n2)cc1 | inactive |
| NC[C@H]1O[C@H](O[C@H]2[C@@H](O)[C@@H](O[C@H]3O[C@H](CO)[C@@H](O)[C@H](N)[C@@H]3O)[C@H](N)C[C@@H]2N)[C@H](N)C[C@H]1O | inactive |
| CC(C)(O)Cn1c(NC(=O)c2ccc(-c3cn[nH]c3)s2)nc2cc(CN3CCOCC3)ccc21 | 1320 nM (active) |
| COc1cc([C@@H]2c3cc4c(cc3[C@H](O)[C@H]3COC(=O)[C@@H]23)OCO4)cc(OC)c1OC | 118 nM (active) |
| C[C@]12CCC(=O)C=C1[C@@H]1CC1[C@H]1[C@H]3[C@@H]4C[C@H]4[C@@]4(CCC(=O)O4)[C@@]3(C)CC[C@H]12 (stereo not given in full) | inactive |
| Nc1ccn(C2CO[C@H](CO)O2)c(=O)n1 (stereo not given in full) | 3320 nM (active) |
| Cc1ccc(O)c(C(CCN(C(C)C)C(C)C)c2ccccc2)c1 (stereo not given) | inactive |
| CN(CC(=O)N(Cc1ccc(C2CCCCC2)cc1)c1ccc(C(=O)O)c(O)c1)S(=O)(=O)c1c(F)c(F)c(F)c(F)c1F | 9350 nM (active) |
| CCOC(=O)C1=C(C)NC(=S)NC1c1cccc(O)c1 (stereo not given) | 37.2 nM (active) |
| CCC[C@H]1C[C@H](C(=O)N[C@@H]([C@@H]2O[C@@H](SC)[C@@H](O)[C@@H](O)[C@@H]2O)[C@H](C)Cl)N(C)C1 | inactive |
| OCCN1C[C@H](O)[C@@H](O)[C@H](O)[C@@H]1CO | inactive |
| Cc1cc(-c2nnc3n2CCCCC3)c(C)n1-c1ccccc1 | inactive |
| CNC(=O)Nc1ccc(-c2nc(N3CC4CCC(C3)O4)c3cnn(C4CCC5(CC4)OCCO5)c3n2)cc1 | 418 nM (active) |
| O=C(C=CC=Cc1ccc2c(c1)OCO2)N1CCCCC1 | inactive |
| O=C(Nc1nnc(-c2ccco2)o1)c1cc(-c2ccccc2)nc2ccccc12 | 18700 nM (active) |
| C=C1CCC2[C@](C)(CO)C(O)CC[C@]2(C)C1CC=C1C(=O)OCC1O (stereo not given in full) | inactive |
| COc1ccc(S(=O)(=O)Nc2cccnc2Nc2ccc(O)cc2)cc1 | 52.6 nM (active) |
| CC(C)C[C@H](NC(=O)[C@@H](NC(=O)c1cccc(-c2ccccc2)n1)[C@@H](C)O)B(O)O | 37.2 nM (active) |
